Data from PubChem BioAssay AID1159580 (chemical genetic matrix, 2015).
Among all 5,500 compounds or so, about 2,000 (36%) were called active. Roughly 18% stayed inconclusive and do not appear here. Rule as the data show it: active = normalized growth mostly below about 0.91 (no sharp cut-off); inconclusive = no clear call, values can overlap the other calls; inactive = mostly above about 0.92. The list shows a part of the results.

Assay: chemical genetic growth profiling, strain panel (AID 1159580);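 also: tested at 20 µM; growth read once vehicle control cultures reached saturation at 30 °C; 1 = growth at the plate median or of vehicle wells; lower values mean less growth of the strain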
Conditions: S. cerevisiae deletion strains, growth OD
[1] = locus YAL040C, strain CLN3, stronger effect = lower value
[2] = locus YCL061C, strain MRC1 (second series), stronger effect = lower value
[3] = locus YDR363W, strain ESC2, stronger effect = lower value
[4] = locus YER002W, strain NOP16, stronger effect = lower value
[5] = locus YGR078C, strain PAC10, stronger effect = lower value
[6] = locus YJR075W, strain HOC1, stronger effect = lower value
[7] = locus YMR263W, strain SAP30, stronger effect = lower value
[8] = locus YNL153C, strain GIM3, stronger effect = lower value
[9] = locus YNL175C, strain NOP13, stronger effect = lower value
[10] = locus YNL197C, strain WHI3, stronger effect = lower value
[11] = locus YNL224C, strain SQS1, stronger effect = lower value
[12] = locus YNL322C, strain KRE1, stronger effect = lower value
[13] = locus YOR083W, strain WHI5 (second series), stronger effect = lower value

Measured: normalized growth

N[C@@H](CCCC(=O)O)C(=O)O
inactive: locus YAL013W, strain DEP1, stronger effect = lower value 1.01 | [1] 1.08 | [2] 1.01 | [3] 1.02 | [4] 0.981 | [5] 1.01 | [6] 1.01 | [7] 1 | [8] 1.02 | [9] 1 | [10] 1.03 | [11] 0.988 | [12] 1.02 | [13] 0.993 | locus YPL055C, strain LGE1, stronger effect = lower value 0.988

C[N+](C)(C)CC#CCN1CCCC1=O
inactive: [1] 0.99 | [2] 0.996 | locus YDR150W, strain NUM1, stronger effect = lower value 1.01 | [3] 1 | [4] 0.985 | [5] 0.991 | locus YMR307W, strain GAS1, stronger effect = lower value 1.01 | [8] 0.994 | [9] 0.996 | [10] 0.996 | [11] 0.996 | [12] 1 | [13] 1.01

CCCCN1CCC(n2c(=O)[nH]c3ccccc32)CC1
inactive: [1] 1.01 | [2] 1.01 | [3] 1.02 | [4] 0.994 | locus YGR229C, strain SMI1, stronger effect = lower value 1.01 | [6] 1.02 | [7] 1 | [8] 0.952 | [9] 1.01 | [10] 1.03 | [11] 0.988 | [13] 1.01
